# In PubChem BioAssay (Tox21):
# Inconclusive results are not listed. Entries that show only a call come without a potency. Activity calls are given as the source filed them. Unless noted, the call rests on the fitted dose curve; in most records, active means well fitted curve in the direction sought with a large enough effect in the repeat runs; inconclusive means weak or mixed curves; inactive means no such curve, though single readings can be large; an effect the other way counts as inactive or inconclusive.
# Legend:
# [1] = qHTS assay for small molecules that induce genotoxicity in human embryonic kidney cells expressing luciferase-tagged ATAD5 (AID 651632); further: nearly all actives have a fitted effect of over 15% in size
# In short: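 Luminescent reporter readout, HEK293T ATAD5-luc line: 16 hr drug exposure (37C, 5% CO2) followed by Amplite, 30 min RT.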
# [2] = qHTS assay for small molecule agonists of the p53 signaling pathway - cell viability (AID 651633; calls by dose curve;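 further: p53RE-bla HCT reporter cells with a stable beta-lactamase p53 reporter; series mostly up to about 83 µM; nearly all actives have a fitted effect of over 30% in size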)
# In short: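 p53RE-bla cells, seeded at 4,000 per well and rested 5 h at 37 C/5% CO2, received compounds in DMSO for 16 h at 37 C. CellTiter-Glo was then added, and luminescence was read after 30 min at room temperature to gauge cytotoxicity.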
# [3] = qHTS assay for small molecules that induce genotoxicity in human embryonic kidney cells expressing luciferase-tagged ATAD5 - cell viability (AID 651634; calls by dose curve; further: nearly all actives have a fitted effect of over 25% in size; further: potency means the concentration at half of the fitted maximal effect)
# In short: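 Viability read: CellTiter-Fluor fluorescence, 30 min at 37C. Cells: HEK293T, luciferase-tagged ATAD5. Exposure: 15.5 hr, 37C, 5% CO2, compound or DMSO vehicle.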
# [4] = qHTS assay for small molecule disruptors of the mitochondrial membrane potential - cell viability (AID 720634; calls by dose curve;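 further: human HepG2 liver cancer cells; series mostly up to about 83 µM; nearly all actives have a fitted effect of over 20% in size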)
# In short: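 HepG2, 1 hr compound, 37 C. ATP luminescence via CellTiter-Glo, 30 min RT, same well as m-MPI.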
# [5] = qHTS assay for small molecule disruptors of the mitochondrial membrane potential (AID 720635); further: potency means the concentration at half of the fitted maximal effect
# In short: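 HepG2 cells (2,000/well) attached overnight at 37C, then took compound for 1 hr at 37C, 5% CO2. Mito-MPS dye was added for 30 min; fluorescence was read at 490/535 nm (monomers) and 540/590 nm (aggregates).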
# [6] = qHTS assay to test for compound auto fluorescence at 590 nm (red) in HepG2 cells (AID 720674)
# In short: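 Intrinsic compound fluorescence in the red window (Ex/Em 540/590 nm) is measured in attached HepG2 cells exposed for 1 hr, DMSO vehicle as baseline, benchmarked to Rose Bengal sodium.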
# [7] = qHTS assay to test for compound auto fluorescence at 535 nm (green) in HepG2 cells (AID 720675)
# [8] = qHTS assay to test for compound auto fluorescence at 460 nm (blue) in HEK293 cells (AID 720678)
# In short: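 Cells were seeded and left to adhere for 4-5 hr at 37C. Compounds were then pin-transferred. After an overnight incubation at 37C under 5% CO2, intrinsic fluorescence at 405/460 nm was measured and referenced to triamterene.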
# [9] = qHTS assay to test for compound auto fluorescence at 590 nm (red) in HEK293 cells (AID 720679)
# In short: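 Each well held 2,000 HEK293 cells in medium containing 10% dialyzed FBS. Following 4-5 hr attachment at 37C, 23 nL test compound or DMSO was added; plates sat overnight, and red fluorescence (540/590nm) was recorded.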
# [10] = qHTS assay to test for compound auto fluorescence at 535 nm (green) in HEK293 cells (AID 720680)
# [11] = qHTS assay to test for compound auto fluorescence at 460 nm (blue) in HEK293 cell free culture (AID 720681)
# In short: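 Test compounds were pinned into cell-free culture medium (DMEM with 10% FBS) and fluorescence was read directly at Ex/Em 405/460 nm. Signals were expressed as fluorescence equivalents of triamterene, with DMSO vehicle as control.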
# [12] = qHTS assay to test for compound auto fluorescence at 535 nm (green) in HEK293 cell free culture (AID 720682)
# In short: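 Cell-free medium (DMEM, 10% FBS) receives compound or DMSO by pintool. Plate read directly at Ex 485/Em 535 nm. Signal converted to fluorescein equivalency.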
# [13] = qHTS assay to test for compound auto fluorescence at 590 nm (red) in HEK293 cell free culture (AID 720683)
# In short: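 Tox21 10K library compounds were pinned into cell-free DMEM with 10% FBS and fluorescence was read at excitation 540 nm. Activity is expressed as Rose Bengal sodium equivalency.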
# [14] = qHTS assay to test for compound auto fluorescence at 590 nm (red) in HepG2 cell free culture (AID 720684)
# In short: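 Red fluorescence (540 nm excitation, 590 nm emission) was measured after compound transfer into cell-free MEM supplemented with 10% FBS. Values are equivalencies against Rose Bengal sodium.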
# [15] = qHTS assay to test for compound auto fluorescence at 460 nm (blue) in HepG2 cell free culture (AID 720685)
# In short: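 Compound (23 nL) or DMSO pinned into cell-free MEM with 10% FBS; blue fluorescence read at 405/460 nm excitation/emission, expressed as auto-fluorescence equivalency to triamterene.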
# [16] = qHTS assay to test for compound auto fluorescence at 535 nm (green) in HepG2 cell free culture (AID 720686)
# [17] = qHTS assay to test for compound auto fluorescence at 460 nm (blue) in HepG2 cells (AID 720687)
# In short: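 Cells (2,000/well in MEM with 10% FBS) attached overnight at 37 C, then were exposed to compound or DMSO for 1 hr at 37 C, 5% CO2. Fluorescence read at Ex/Em 405/460 nm, expressed as triamterene-equivalent signal.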
# [18] = molecular target: Glucocorticoid receptor (Homo sapiens) (UniProt P04150); assay: qHTS assay to identify small molecule agonists of the glucocorticoid receptor (GR) signaling pathway (AID 720691; active means well fitted activation curve with a large enough effect in the signal ratio in the repeat runs, not every such curve was filed as active; the % refers to the signal ratio)
# In short: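 qHTS in GR-bla HeLa cells: 4 h settling at 37 C/5% CO2, 18 h compound incubation at 37 C, 2 h LiveBLAzer B/G FRET substrate at room temperature, fluorescence intensity measured.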
# [19] = molecular target: Glucocorticoid receptor (Homo sapiens) (UniProt P04150); assay: qHTS assay to identify small molecule antagonists of the glucocorticoid receptor (GR) signaling pathway (AID 720692; active means well fitted inhibition curve with a large enough effect in the signal ratio in the repeat runs, not every such curve was filed as active; the % refers to the signal ratio)
# In short: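 Inhibition of glucocorticoid signalling is measured in HeLa cells with a GRE-controlled beta-lactamase reporter; cells are co-treated with compound and 5 nM dexamethasone (final) for 18 h before FRET substrate readout.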
# Glucocorticoid receptor (Homo sapiens), sequence (P04150 whole entry, looked up): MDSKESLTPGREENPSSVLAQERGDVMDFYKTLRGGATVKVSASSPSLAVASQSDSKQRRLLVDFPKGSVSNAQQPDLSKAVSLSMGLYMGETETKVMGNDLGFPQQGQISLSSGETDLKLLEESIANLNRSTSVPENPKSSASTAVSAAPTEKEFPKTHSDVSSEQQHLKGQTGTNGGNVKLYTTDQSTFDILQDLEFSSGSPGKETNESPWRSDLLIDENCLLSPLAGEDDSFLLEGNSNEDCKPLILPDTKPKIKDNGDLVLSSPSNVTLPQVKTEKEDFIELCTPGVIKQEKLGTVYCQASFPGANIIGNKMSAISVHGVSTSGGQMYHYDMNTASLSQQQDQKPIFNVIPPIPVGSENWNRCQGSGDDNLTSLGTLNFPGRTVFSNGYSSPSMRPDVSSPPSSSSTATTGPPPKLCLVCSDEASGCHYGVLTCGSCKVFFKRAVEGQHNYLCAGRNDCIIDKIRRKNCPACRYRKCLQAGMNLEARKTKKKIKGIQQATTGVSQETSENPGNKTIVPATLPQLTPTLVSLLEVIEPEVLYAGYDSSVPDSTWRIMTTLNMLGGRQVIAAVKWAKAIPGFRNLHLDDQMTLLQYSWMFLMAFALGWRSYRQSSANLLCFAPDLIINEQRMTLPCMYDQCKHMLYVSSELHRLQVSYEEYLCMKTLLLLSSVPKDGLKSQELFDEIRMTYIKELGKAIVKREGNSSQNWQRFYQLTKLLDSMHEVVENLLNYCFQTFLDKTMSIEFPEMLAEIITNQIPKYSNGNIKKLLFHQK
Structure (SMILES),Potency [1],Potency [2],Potency [3],Potency [4],Potency [5],outcome [6],outcome [7],outcome [8],outcome [9],outcome [10],outcome [11],outcome [12],outcome [13],outcome [14],outcome [15],outcome [16],outcome [17],outcome [18],Potency [19]
CC(=O)NC1CCSC1=O (stereo not given),inactive,inactive,inactive,inactive,inactive,inactive,inactive,inactive,inactive,inactive,inactive,inactive,inactive,inactive,inactive,inactive,inactive,–,–
CCCCCCCCCCOC(=O)c1ccccc1C(=O)OCCCCCCCCCC,inactive,inactive,inactive,inactive,inactive,inactive,inactive,inactive,inactive,inactive,inactive,inactive,inactive,inactive,inactive,inactive,inactive,inactive,–
NCC(CC(=O)O)c1ccc(Cl)cc1 (stereo not given),inactive,inactive,inactive,inactive,inactive,inactive,inactive,inactive,inactive,inactive,inactive,inactive,inactive,inactive,inactive,inactive,inactive,inactive,–
C=CC(=O)OCCCCO,inactive,inactive,inactive,inactive,inactive,inactive,inactive,inactive,–,–,inactive,inactive,inactive,inactive,inactive,inactive,inactive,inactive,–
O=Cc1ccc2c(c1)OCO2,inactive,inactive,inactive,inactive,inactive,–,inactive,inactive,inactive,inactive,inactive,inactive,inactive,inactive,inactive,inactive,inactive,inactive,–
CC(C)(OO)c1ccccc1,inactive,inactive,inactive,inactive,inactive,inactive,inactive,inactive,inactive,inactive,inactive,inactive,inactive,inactive,inactive,inactive,–,inactive,–
OCCCBr,inactive,inactive,inactive,inactive,–,inactive,inactive,inactive,inactive,inactive,–,inactive,inactive,inactive,inactive,inactive,–,inactive,inactive
OC(c1ccc(Cl)cc1)(c1ccc(Cl)cc1)c1cccnc1,inactive,–,inactive,inactive,54.5 µM (active),inactive,inactive,inactive,–,inactive,inactive,inactive,inactive,inactive,inactive,inactive,inactive,–,–
ClP(Cl)(Cl)(Cl)Cl,inactive,inactive,inactive,inactive,–,inactive,inactive,inactive,–,inactive,–,inactive,inactive,inactive,inactive,inactive,inactive,inactive,–
C/C(=C\c1ccccc1)[N+](=O)[O-],inactive,–,24.3 µM (active),inactive,30.6 µM (active),inactive,inactive,inactive,–,–,inactive,inactive,inactive,inactive,inactive,inactive,inactive,–,–
Cc1c(F)c(F)c(COC(=O)C2C(/C=C(\Cl)C(F)(F)F)C2(C)C)c(F)c1F (stereo not given),inactive,–,inactive,inactive,30.6 µM (active),inactive,inactive,inactive,inactive,inactive,inactive,inactive,inactive,inactive,inactive,–,inactive,–,–
O=C(O)CC(Cl)C(=O)O (stereo not given),inactive,inactive,inactive,–,–,inactive,inactive,inactive,inactive,inactive,inactive,inactive,inactive,inactive,inactive,inactive,inactive,inactive,inactive
O=[N+]([O-])C(Br)(CO)CO,inactive,–,inactive,inactive,inactive,–,inactive,inactive,–,–,inactive,inactive,inactive,inactive,inactive,–,inactive,–,–
Clc1cccc(SC2CCNCC2)n1,inactive,–,inactive,inactive,inactive,inactive,inactive,inactive,–,inactive,inactive,inactive,inactive,inactive,inactive,inactive,inactive,–,–
CCOP(=S)(OCC)Oc1cc(Cl)c(Br)cc1Cl,inactive,inactive,inactive,–,–,inactive,inactive,inactive,inactive,inactive,inactive,inactive,inactive,inactive,inactive,–,inactive,–,–
ClCCCCBr,inactive,inactive,inactive,inactive,–,inactive,inactive,inactive,–,–,inactive,inactive,inactive,inactive,inactive,inactive,inactive,inactive,–
O=C(Nc1ccccc1)Nc1ccnc(Cl)c1,inactive,inactive,–,inactive,0.386 µM (active),inactive,inactive,inactive,inactive,–,inactive,inactive,inactive,inactive,inactive,inactive,inactive,–,–
CCOP(O)OCC,inactive,inactive,inactive,inactive,–,inactive,inactive,inactive,–,inactive,inactive,inactive,inactive,inactive,inactive,inactive,inactive,inactive,–
CCCCC(CC)COP(=O)(Oc1ccccc1)Oc1ccccc1 (stereo not given),inactive,inactive,inactive,–,–,inactive,inactive,inactive,–,inactive,inactive,inactive,inactive,inactive,inactive,inactive,inactive,–,inactive
CN1[C@@H]2CC[C@H]1CC(OC(=O)c1cc(Cl)cc(Cl)c1)C2 (stereo not given in full),inactive,inactive,inactive,inactive,–,inactive,inactive,inactive,inactive,–,–,inactive,inactive,inactive,inactive,–,–,inactive,–
c1cc2ccc3cccc4ccc(c1)c2c34,inactive,inactive,inactive,–,–,inactive,inactive,inactive,inactive,inactive,inactive,inactive,inactive,inactive,inactive,inactive,inactive,inactive,–
N#CCC#N,inactive,inactive,inactive,inactive,–,inactive,inactive,inactive,–,inactive,inactive,inactive,inactive,inactive,inactive,inactive,inactive,–,–
O=Cc1ccc(Cl)cc1Cl,inactive,inactive,inactive,inactive,–,–,inactive,inactive,inactive,inactive,inactive,inactive,inactive,inactive,inactive,–,–,inactive,–
C=CC(=O)OCC(C)O (stereo not given),inactive,–,inactive,inactive,inactive,inactive,inactive,inactive,inactive,–,inactive,inactive,inactive,inactive,inactive,inactive,inactive,–,–
